Records with an inconclusive call do not appear. Active and inactive are the calls of the source. Calls come from the whole dose curve; as a rule, active = well fitted curve in the direction sought with a large enough effect; inconclusive = small, poorly fitted or top-dose-only effect, or another doubt; inactive = no such curve, though single readings can be large; an effect the other way counts as inactive or inconclusive.
What was measured:
MKL-2 = test: qHTS assay to identify novel small-molecules to repurpose for Merkel cell carcinoma treatment (AID 1296009); details: MCC and control cell lines, CellTiter-Glo viability, 72 h; series mostly up to 46 µM; note: nearly all actives have a fitted effect of over 60% in size; note: potency is the fitted concentration of half-maximal effect
In short: (§1)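 CellTiter-Glo luminescence after 72 hr compound exposure at 37 degree celsius gave cell viability. Libraries NPC and MIPE were run as 8- and 11-point dose responses; RLUs normalized to DMSO (negative) and no-cell (cytotoxicity) controls.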

UISO = test: as above; details: MCC and control cell lines, CellTiter-Glo viability, 72 h; series mostly up to 46 µM
In short: as §1

MKL-1 = test: as above; details: MCC and control cell lines, CellTiter-Glo viability, 72 h; series mostly up to 46 µM
In short: as §1

WaGa = test: as above; details: MCC and control cell lines, CellTiter-Glo viability, 72 h; series mostly up to 46 µM
In short: as §1

C33A = test: Primary qHTS to identify gynecologic anti-cancer compounds using libraries of approved drugs and bioactive compounds (AID 1345084); details: Gynecologic cancer cell panel viability, ATPlite luminescence, 48 h; series mostly up to 57.5 µM; note: nearly all actives have a fitted effect of over 55% in size; note: potency is the fitted concentration of half-maximal effect
In short: (§2)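 Cells, 1,000 per well, plated 16 h, then exposed 48 h at 37 C to compounds. Viability by ATPlite luminescence after 15 min at room temperature.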

CAOV3 = test: as above; details: Gynecologic cancer cell panel viability, ATPlite luminescence, 48 h; series mostly up to 57.5 µM
In short: as §2

CASKI = test: as above; details: Gynecologic cancer cell panel viability, ATPlite luminescence, 48 h; series mostly up to 57.5 µM
In short: as §2

Es-2 = test: as above; details: Gynecologic cancer cell panel viability, ATPlite luminescence, 48 h; series mostly up to 57.5 µM
In short: as §2

HeLa = test: as above; details: Gynecologic cancer cell panel viability, ATPlite luminescence, 48 h; series mostly up to 57.5 µM
In short: as §2

Hek293T = test: as above; details: Gynecologic cancer cell panel viability, ATPlite luminescence, 48 h, control line for the selectivity index; series mostly up to 57.5 µM
In short: as §2

JEG-3 = test: as above; details: Gynecologic cancer cell panel viability, ATPlite luminescence, 48 h; series mostly up to 57.5 µM
In short: as §2

OV90 = test: as above; details: Gynecologic cancer cell panel viability, ATPlite luminescence, 48 h; series mostly up to 57.5 µM
In short: as §2

PA-1 = test: as above; details: Gynecologic cancer cell panel viability, ATPlite luminescence, 48 h; series mostly up to 57.5 µM
In short: as §2

Tov-21-G = test: as above; details: Gynecologic cancer cell panel viability, ATPlite luminescence, 48 h; series mostly up to 57.5 µM
In short: as §2

Tov112D = test: as above; details: Gynecologic cancer cell panel viability, ATPlite luminescence, 48 h; series mostly up to 57.5 µM
In short: as §2

NIH3T3 = test: qHTS assay to identify novel small-molecules to repurpose for Merkel cell carcinoma treatment (AID 1296009); details: MCC and control cell lines, CellTiter-Glo viability, 72 h; at 44.8 µM (top of the series) unless noted; note: nearly all actives have a fitted effect of over 60% in size; note: potency is the fitted concentration of half-maximal effect
In short: as §1

[1] = qHTS assay to identify inhibitors of the type 1 interferon - major histocompatibility complex class I in skeletal muscle: Counter screen cell viability and HiBit confirmation (AID 1347412); details: iHSKM muscle cells + IFN-b, HiBiT or CellTiter-Glo, 24 h; for activity change, negative = inhibition: at 45.9 µM (top of the series); note: potency is the fitted concentration of half-maximal effect; for all read-outs here: nearly all actives have a fitted effect of over 60% in size
In short: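 Human myoblast knock-in line, 4.0 ng/ml IFN-beta stimulation, 24 h compound treatment. Endpoints: HiBiT lytic luminescence (HLA-B level) and CellTiter Glo (ATP). Dosing 12 concentrations, 3-fold steps, 46 uM highest final.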

[2] = Drug repurposing screens with cells derived from glioblastoma tumor samples (AID 1345199); details: GBM patient neurospheres viability, ATP luminescence, 48 h; note: nearly all actives have a fitted effect of over 40% in size
In short: (§3)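 Primary testing used CD133+ neurospheres from four GBM patients, seven concentrations, 48 h exposure and ATP-based viability; confirmation added three slower-growing patient lines.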

astro = test: as above; details: viability, ATP luminescence, 48 h; series mostly up to 45.9 µM
In short: as §3

SKOV3 = test: Primary qHTS to identify gynecologic anti-cancer compounds using libraries of approved drugs and bioactive compounds (AID 1345084); details: Gynecologic cancer cell panel viability, ATPlite luminescence, 48 h; series mostly up to 57.5 µM; note: nearly all actives have a fitted effect of over 55% in size; note: potency is the fitted concentration of half-maximal effect
In short: as §2

[3] = at 46.1 µM (top of the series), tumour line C
% is set by controls: 0 for no effect and ±100 for the full control effect.

CO[C@H]1C[C@@H]2CC[C@@H](C)[C@@](O)(O2)C(=O)C(=O)N2CCCC[C@@H]2C(=O)O[C@H]([C@H](C)C[C@@H]2CC[C@H](OCCO)[C@H](OC)C2)CC(=O)[C@H](C)C=C(C)[C@@H](O)[C@@H](OC)C(=O)[C@H](C)C[C@H](C)C=CC=CC=C1C
active: Potency (UISO) 0.833 µM
inactive: Potency (MKL-2)

CCCCCNC(=O)N1CCC(CN(Cc2ccc(Cl)cc2)Cc2ccc([N+](=O)[O-])s2)C1 (centres undefined)
inactive: Potency (MKL-1) | Potency (UISO) | Potency (WaGa)

COc1ccc2cc(-c3nc(-c4ccc(S(C)=O)cc4)[nH]c3-c3ccncc3)ccc2c1 (centres undefined)
inactive: Potency (MKL-1) | Potency (UISO) | Potency (WaGa) | Potency (C33A) | Potency (CAOV3) | Potency (CASKI) | Potency (Es-2) | Potency (HeLa) | Potency (Hek293T) | Potency (JEG-3) | Potency (OV90) | Potency (PA-1) | Potency (Tov-21-G) | Potency (Tov112D)

CO[C@@H](C(=O)N1Cc2[nH]nc(NC(=O)c3ccc(N4CCN(C)CC4)cc3)c2C1)c1ccccc1
inactive: Potency (MKL-2) | Potency (UISO)

Cc1ccc(C(C)(O)c2nc3ccccc3s2)c(C)c1 (centres undefined)
active: Potency (MKL-1) 16.6 µM | Potency (WaGa) 7.43 µM

CCC(=O)NC[C@H](Cc1ccc(OCCc2nc(-c3ccccc3)oc2C)cc1)NC(C)=CC(=O)c1ccc(C(F)(F)F)cc1
active: Potency (MKL-1) 7.43 µM | Potency (WaGa) 4.69 µM

CC=CCC(C)C(O)C1C(=O)NC(CC)C(=O)N(C)CC(=O)N(C)C(CC(C)C)C(=O)NC(C(C)C)C(=O)N(C)C(CC(C)C)C(=O)NC(C)C(=O)NC(C)C(=O)N(C)C(CC(C)C)C(=O)N(C)C(CC(C)C)C(=O)N(C)C(C(C)C)C(=O)N1C (centres undefined)
inactive: Potency (MKL-1) | Potency (WaGa)

CN(C[C@@H]1COCCO1)S(=O)(=O)Nc1ccc2ccc3ncc(-c4cnn(C)c4)cc3c(=O)c2c1
active: Potency (HeLa) 12.6 µM | Potency (Tov-21-G) 20 µM
inactive: Potency (MKL-1) | Potency (WaGa) | Potency (CASKI) | Potency (Es-2) | Potency (Hek293T) | Potency (JEG-3) | Potency (OV90)

COC(=O)C1=CO[C@@H](O)[C@@H]2C(CO)=CC[C@@H]12
inactive: outcome (NIH3T3)
active: Potency (MKL-2) 9.35 µM

CO[C@H]1C[C@@H]2CC[C@@H](C)[C@@](O)(O2)C(=O)C(=O)N2CCCC[C@@H]2C(=O)O[C@H]([C@H](C)C[C@@H]2CC[C@H](OP(C)(C)=O)[C@H](OC)C2)CC(=O)[C@H](C)C=C(C)[C@@H](O)[C@@H](OC)C(=O)[C@H](C)C[C@H](C)C=CC=CC=C1C
inactive: Potency (MKL-2) | Potency (UISO)
active: Potency (WaGa) 23.5 µM

CC(C)=CC[C@@H](O)C1=CC(=O)c2c(O)ccc(O)c2C1=O
inactive: Potency (UISO)
active: Potency (MKL-2) 20.9 µM | Potency (WaGa) 23.5 µM

COc1ccc(-c2oc3c(CC=C(C)C)c(OC4O[C@H](CO)[C@@H](O)[C@H](O)[C@@H]4O)cc(O)c3c(=O)c2OC2O[C@@H](C)[C@H](O)[C@@H](O)[C@@H]2O)cc1 (some centres undefined)
inactive: Potency (MKL-1) | Potency (WaGa)

CCCCCCCCCCCC1=C(O)C(=O)C=C(O)C1=O
active: Potency (MKL-1) 2.96 µM | Potency (WaGa) 2.96 µM
inactive: Potency (UISO)

O=C(O)[C@H]1O[C@H](Oc2cc3oc(-c4ccccc4)cc(=O)c3c(O)c2O)[C@H](O)[C@@H](O)[C@H]1O
inactive: Potency (MKL-1) | Potency (UISO) | Potency (WaGa)

CN(C)Cc1cccc(N=C(c2ccccc2)c2c(O)[nH]c3cc(C(=O)N(C)C)ccc23)c1
inactive: Potency (MKL-1) | Potency (WaGa)

Oc1ccc(C2=Cc3ccc(O)cc3OC2)cc1
active: Potency (MKL-1) 2.96 µM | Potency (WaGa) 2.35 µM

Clc1cc(Cl)cc(CNc2ncncc2-c2ccc3c(c2)OCO3)c1
inactive: Potency (MKL-2)

c1ccc2c(-c3cnn4cc(-c5ccc(N6CCNCC6)cc5)cnc34)ccnc2c1
active: Potency (MKL-1) 2.96 µM | Potency ([1]; HiBiT) 7.87 µM

c1ccc2c(Cc3c[nH]c4ccccc34)c[nH]c2c1
active: Potency (UISO) 0.469 µM
inactive: Potency (MKL-1) | Potency (WaGa)

CC1(C)O[C@H]2C[C@@H]3[C@H]4CCC5=CC(=O)C=C[C@]5(C)[C@@]4(F)[C@@H](O)C[C@]3(C)[C@]2(C(=O)CO)O1
inactive: Potency (UISO) | activity, negative = cell killing ([2]; at 45.9 µM (top of the series), tumour line B) -4.78% | activity, negative = cell killing ([2]; at 45.9 µM (top of the series), tumour line D) 5.68% | activity, negative = cell killing ([2]; at 46 µM (top of the series), tumour line A) -11.2% | activity, negative = cell killing [2, 3] 3.17% | Potency (astro)
active: Potency (MKL-1) 18.7 µM | Potency (WaGa) 13.2 µM

O=C(CCc1ccc(O)cc1)c1c(O)cc(O)cc1O[C@@H]1O[C@H](CO)[C@H](O)[C@H](O)[C@H]1O
inactive: Potency (MKL-1) | Potency (UISO) | Potency (WaGa)

NC(=O)c1cccc(-c2cc(Nc3ccc(OC(F)(F)F)cc3)ncn2)c1
inactive: Potency (MKL-1) | Potency (C33A) | Potency (CASKI) | Potency (Es-2) | Potency (HeLa) | Potency (Hek293T) | Potency (JEG-3) | Potency (OV90) | Potency (PA-1) | Potency (SKOV3) | Potency (Tov-21-G) | Potency (Tov112D)

CC1(C)S[C@H]2[C@H](NC(=O)[C@@H](N)c3ccc(O)cc3)C(=O)N2[C@@H]1C(=O)O
inactive: Potency (UISO)
active: Potency (MKL-2) 4.18 µM | Potency (WaGa) 2.64 µM

CN(C)Cc1ccc(-c2nc3cccc4c3n2CCNC4=O)cc1
inactive: Potency (MKL-1) | Potency (UISO) | Potency (WaGa) | Potency (C33A) | Potency (CAOV3) | Potency (CASKI) | Potency (HeLa) | Potency (JEG-3) | Potency (OV90) | Potency (SKOV3) | Potency (Tov112D)

O=C(NCc1ccccc1)c1csc(Nc2ccncn2)n1
active: Potency (MKL-1) 8.33 µM | Potency (UISO) 23.5 µM | Potency ([1]; HiBiT) 9.91 µM
inactive: Potency (C33A) | Potency (CASKI) | Potency (Es-2) | Potency (HeLa) | Potency (Hek293T) | Potency (JEG-3) | Potency (OV90) | Potency (PA-1) | Potency (Tov112D) | activity change, negative = inhibition ([1]; Viability) -20.4%

CC(=O)O[C@]1(C(C)=O)CC[C@@H]2[C@@H]3C[C@H](C)C4=CC(=O)CC[C@]4(C)[C@H]3CC[C@@]21C
inactive: Potency (UISO)

COc1ccc(-c2nc(N3CCOCC3)c3sc(CN(C)c4ncc(C(=O)NO)cn4)cc3n2)cn1
active: Potency (UISO) 0.0235 µM | Potency (WaGa) 0.0026 µM | Potency ([1]; HiBiT) 0.0279 µM

O=C(O)c1c(Cl)c(Cl)c(Cl)c(Cl)c1-c1c2cc(I)c(=O)c(I)c-2oc2c(I)c(O)c(I)cc12
inactive: Potency (UISO) | activity, negative = cell killing [2, 3] -28.5%

CC1(C)CCC2=C(O1)c1ccccc1C(=O)C2=O
active: Potency (WaGa) 26.4 µM | Potency ([1]; HiBiT) 22.2 µM | Potency ([1]; Viability) 24.9 µM

CNC1CCC(N(Cc2cccc(-c3ccncc3)c2)C(=O)c2sc3c(F)ccc(F)c3c2Cl)CC1 (centres undefined)
inactive: Potency (WaGa) | Potency (C33A) | Potency (CASKI) | Potency (HeLa) | Potency (JEG-3) | Potency (SKOV3) | Potency (Tov112D) | activity change, negative = inhibition ([1]; HiBiT) -27.3%
